Experimental data from the supplement of paper PMC12494721.
Where a name gives a salt, the structure may show the parent alone. A number with no mark means an inactive call.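 How the source made its calls: for the amine columns active = adjusted P below 0.05 in both replicates with a change the same way and a mean fold change under 0.8 or over 1.25; inactive = the rest.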

Test system: Clostridium sporogenes DSM 1664
Experiment: fold change of Tryptamine concentration vs plate DMSO controls (fold change (ratio)); higher = more amine produced, active = hit call of the paper (significant change in both replicates, either direction)
Settings: incubation time: 27 h, anaerobic, 37 °C
How it was run: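 Amines were quantified by LC–triple-quadrupole MS in dynamic MRM mode against external calibration curves, with drift correction within each batch. The samples were whole anaerobic mGAM cultures of four gut bacterial strains, grown for 27 h at 37 °C in 80 µL wells and extracted with cold acetonitrile/methanol with 0.1% formic acid, then centrifuged. Values are reported as fold change over DMSO controls on the same plate. The mean of 2 biological replicates is given.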

Row | SMILES | fold change of Tryptamine concentration
1 | Oc1c(Cl)cc(Cl)cc1Sc1cc(Cl)cc(Cl)c1O [Bithionol] (20 µM) | 0.0165 (active)
2 | CO[C@@]1(NC(=O)C2SC(=C(C(N)=O)C(=O)O)S2)C(=O)N2C(C(=O)O)=C(CSc3nnnn3C)CS[C@@H]21 (some centres undefined) [Cefotetan] (20 µM) | 0.0152 (active)
3 | N#CC(c1ccc(Cl)cc1)c1c(Cl)cc(-n2ncc(=O)[nH]c2=O)cc1Cl (centres undefined) [Diclazuril] (20 µM) | 0.791
4 | CN(C)CCCN1c2ccccc2Sc2ccc(C(F)(F)F)cc21 [Triflupromazine hydrochloride] (20 µM) | 1.05
5 | CCC(=O)OCC(=O)[C@@]1(OC(=O)CC)[C@@H](C)C[C@H]2[C@@H]3CCC4=CC(=O)C=C[C@]4(C)[C@@]3(Cl)[C@@H](O)C[C@@]21C [Beclomethasone dipropionate] (20 µM) | 1.01
6 | O=C1CN(/N=C/c2ccc(-c3ccc([N+](=O)[O-])cc3)o2)C(=O)N1 [Dantrolene sodium salt] (20 µM) | 0.968
7 | CC(C)(C(=O)O)c1ccc(C(O)CCCN2CCC(C(O)(c3ccccc3)c3ccccc3)CC2)cc1 (centres undefined) [Fexofenadine hydrochloride] (20 µM) | 1.04
8 | C[C@H]1[C@@H](O)O[C@@H]2O[C@@]3(C)CC[C@H]4[C@H](C)CC[C@@H]1[C@@]24OO3 [Artenimol] (20 µM) | 0.991
9 | CC(C)(C)NC[C@H](O)COc1ccccc1C1CCCC1 [Penbutolol sulfate] (20 µM) | 1.03
